Screening data: PubChem BioAssay, National Center for Advancing Translational Sciences (NCATS)
Only some compounds are listed: those with a hit (about 7.9% of all), similar ones and a draw of the others.
KB-3-1 cytotox: KB-3-1 parental cell cytotoxicity | actives 1.4% (n = 400,000) | KB-3-1 viability, CellTiter-Glo ATP luminescence, 72 h | Potency, µM (titrated, usually from 46.1 µM), most hits filed as cytotoxic; also: % is scaled to controls: 0 for no effect and ±100 for the full control effect; nearly all actives have a fitted effect of over 60% in size
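Viability of parental KB-3-1 cells, measured by CellTiter-Glo luminescence, followed a 72 h incubation at 37 °C with pinned compounds in phenol-red-free DMEM containing 10% FBS.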
MCF10A rereplic: DNA re-replication induction in MCF 10a cells; MCF 10A DNA re-replication, Hoechst nuclear intensity, 48 h; Potency, µM (top dose mostly 46.1 µM), without a hit: top-dose activity, positive = re-replication, usual class: activators; actives 2.9% (n = 350,000); AID 624296; also: % of control where 0% means no effect; nearly all actives have a fitted effect of over 50% in size
HT1080-NT tox: kills 2HG-producing HT-1080-NT fibrosarcoma cells; HT-1080-NT fibrosarcoma viability, CellTiter-Glo ATP luminescence, 48 h; actives 1.6% (n = 360,000); Potency, µM (doses to about 46.1 µM), for the others: at the top dose activity, negative = less viability, most hits filed as cytotoxic;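 also: NT is the 2HG producing partner of a matched IDH1 knockdown line; 0% = DMSO-treated cells and -100% = media-only wells without cells; nearly all actives have a fitted effect of over 55% in size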
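Read-out is CellTiter-Glo luminescence after 10 minutes at room temperature, following 48 hours' compound treatment of HT-1080-NT cells (750 cells/well, RPMI, 5% FBS, 37 degrees C).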
KB-V1 MDR tox: KB-V1 MDR subline cytotoxicity; actives 3.4% (n = 400,000); KB-V1 MDR cells viability, CellTiter-Glo, 72 h; Potency, µM (doses to about 46.1 µM), most hits filed as cytotoxic; also: % is scaled to controls: 0 for no effect and ±100 for the full control effect; nearly all actives have a fitted effect of over 60% in size
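KB-V1 cells (P-gp-expressing MDR subline of KB-3-1) in phenol-red-free DMEM with 10% FBS were exposed to library compounds over a concentration series for 72 h at 37 degrees C. Viability read by CellTiter-Glo luminescence; concentration-effect curves fitted after normalization.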
HT1080 IDH1KD tx: HT-1080 IDH1 knockdown cell toxicity (counter line) | Potency, µM (doses to about 46.1 µM), for inactives: at the highest dose activity, negative = toxicity, hits mostly cytotoxic | actives 2% (n = 360,000) | HT-1080 IDH1 knockdown viability, ATP luminescence, 48 h | AID 686971;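 also: 0% = DMSO wells and -100% = cell-free medium wells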
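Using the IDH1-knockdown HT-1080 line run in the same batch and compound series as the NT line, viability after 48 h at 37 °C was determined by CellTiter-Glo luminescence and expressed as % activity.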
SW480 rerep: inducers of DNA re-replication in SW480 colon cancer cells | Potency, µM (doses to about 46.1 µM), inactives show at the highest dose re-replication activation, most hits filed as activators | actives 1.8% (n = 340,000) | SW480 DNA re-replication, Hoechst DNA content imaging, 48 h; also: % of control where 0% means no effect; nearly all actives have a fitted effect of over 55% in size
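Treated cells incubate 48 hr (37 C, 5% CO2), are stained 40 min with Hoechst, and nuclear fluorescence is enumerated; a rise in nuclei with high DNA signal marks re-replication.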
Numbers without * were called inactive; i = inactive; ? = inconclusive; nt = no result given; [ ] = dose if it differs, or a comment. Calls follow the shape of the dose curve; as a rule, active = well fitted curve in the direction sought with a large enough effect; inconclusive = small, poorly fitted or top-dose-only effect, or another doubt; inactive = no such curve, though single readings can be large; an effect the other way counts as inactive or inconclusive. Potency is read from the fitted curve at half-maximal effect.

SMILES | KB-3-1 cytotox | MCF10A rereplic | HT1080-NT tox | KB-V1 MDR tox | HT1080 IDH1KD tx | SW480 rerep
COCn1c(-c2cccc(Br)c2)nc2ccccc21 | i | 15.8% | ? | 18.4µM* | ? | 26.9%
CCc1ccc(NC(=S)N2CCC(NC(=O)c3ccccc3)CC2)cc1 | i | 18.4µM* | 4.7% | i | 2.5% | 0.0%
CN(C)S(=O)(=O)c1ccc(Cl)c(NC(=O)C2CCN(S(=O)(=O)c3cccs3)CC2)c1 | i | 2.3% | -3.8% | i | 1.4% | -3.7%
CC1CC(C)CN(c2cc3c(cc2[N+](=O)[O-])C(=O)N(c2ccccc2)C3=O)C1 (stereo unspecified) | i | 2.5% | 21.3% | i | 18.9% | -6.1%
COc1ccc(CNC(=O)CN(C(=O)CCC(=O)Nc2ccccn2)c2ccc3c(c2)OCO3)cc1 | i | -1.1% | 13.1% | i | 12.2% | -9.9%
Cc1ccccc1NC(=O)Cc1nc(COC(=O)c2ncc(Cl)c(Cl)c2Cl)cs1 | i | ? | -22.8% | i | -1.3% | 6.51µM*
CCOc1cccc(-c2cc(-c3n[nH]c(=S)n3CC)c3ccccc3n2)c1 | i | 26.3% | -6.1% | 9.2µM* | -2.7% | 15.2%
CC1=C(C(N)=O)C(c2ccc(C)cc2)n2nc(SCc3ccccc3)nc2N1 (stereo unspecified) | i | nt | nt | i | nt | nt
Cc1ccc(Sc2nc(C)c([N+](=O)[O-])c(C)c2C#N)cc1 | i | ? | -1.8% | i | -11.1% | -37.4%
Cc1c(C(=O)O)[nH]c2ccc([N+](=O)[O-])cc12 | i | -4.8% | 0.4% | i | 13.0% | -9.2%
COc1ccc(Cl)cc1Cn1c(C)c(C(=O)NCc2cccc(Cl)c2)sc1=O | i | nt | -3.1% | 14.6µM* | -1.1% | nt
COc1cc2nc(Cl)nc(NC(C)C)c2cc1OC | nt | nt | -18.2% | nt | -10.3% | nt
CN[C@H]1CCc2cc(OC)c(OC)c(OC)c2-c2ccc(OC)c(=O)cc21 | 0.0291µM* | ? | -0.1% | 1.16µM* | 12.4% | ?
COc1ccccc1Nc1nc(N)nc(-c2oc3ccccc3c2C)n1 | i | ? | -2.1% | i | -8.2% | 7.31µM*
CCN(Cc1ccccc1)C(=O)C1CCN(S(=O)(=O)c2ccc3c(c2)CCCN3C(C)=O)CC1 | i | nt | nt | i | nt | nt
O=C1/C(=C/c2cccs2)NC(=S)N1C1CC1 | i | 0.9% | 1.3% | i | -2.6% | 18.4µM*
O=S(c1cc(Cl)cc(Cl)c1O)c1cc(Cl)cc(Cl)c1O | ? | 13.3µM* | ? | ? | ? | 0.0%
CCOC(=O)CSC1=NC(=O)/C(=C/c2ccc(OC)cc2)S1 | 11.6µM* | 5.8µM* | ? | ? | ? | ?
CC(=O)N1c2ccccc2N(Cc2ccc(C)cc2C)C(=O)C1(C)C | 4.11µM* | 11.6µM* | ? | ? | 16.4µM* | 18.4µM*
Cc1ccc2c(Cl)c(C(=O)Nc3ccc4c(c3)OCO4)sc2c1 | i | ? | 22.1% | i | 22.6% | 20.6µM*
COc1cc(C(=S)N2CCOCC2)cc(OC)c1OS(=O)(=O)c1ccc(C)cc1 | i | ? | 5.0% | i | 2.4% | -52.7%
CC(=O)NNC(=O)CC(=O)Nc1nc(C23CC4CC(CC(C4)C2)C3)cs1 | i | ? | ? | i | ? | -0.6%
Cc1ccc(/C=C2\CCC3=C2OC(N)=C(C#N)C3c2ccc(C)cc2)cc1 (stereo unspecified) | i | 2.91µM* | -5.1% | i | 13.3% | 11.2µM*
Cc1c(C(=O)N(C)C2CCCCC2)sc2ncnc(N3CCN(c4ccccc4)CC3)c12 | i | ? | ? | i | ? | ?
CCOc1ccc(NC(=O)CCc2c(C)nc3nc(C)nn3c2C)cc1 | i | nt | nt | i | nt | nt
SMILES | KB-3-1 cytotox | MCF10A rereplic | HT1080-NT tox | KB-V1 MDR tox | HT1080 IDH1KD tx | SW480 rerep
Cc1c(C(=O)NCc2cccc(Cl)c2)sc(=O)n1Cc1cccc(F)c1 | i | nt | ? | 18.4µM* | ? | nt
CN(Cc1nc2ccccc2c(=O)[nH]1)Cc1nc2ccsc2c(=O)[nH]1 | i | 1.1% | 0.2% | i | 1.6% | 20.6µM*
COc1ccc(/C=N\NC(=O)c2c(C)nc3ccc(Br)cn23)cc1 | ? | ? | ? | ? | 0.581µM* | 2.31µM*
CCCc1ccc(C(=O)NNc2ccc(F)cc2)cc1 | ? | ? | 4.11µM* | i | 7.31µM* | 4.2%
Cc1ccc(C)c(Nc2cc(C(=O)NC3CCCC3)c3ccccc3n2)c1 | i | nt | nt | i | nt | nt
Cc1ccc(S(=O)(=O)N(CC(=O)N=Nc2c(O)[nH]c3ccccc23)c2cccc(C)c2)cc1 | 20.6µM* | ? | ? | 20.6µM* | 13µM* | ?
Cc1cccc(-c2nc(Cn3c(SCc4cc(C)ccc4C)nc4ccncc43)c(C)o2)c1 | i | nt | nt | i | nt | nt
Cc1ccc2nc(/C(C#N)=C\c3ccc([N+](=O)[O-])o3)[nH]c2c1 | i | 9.2µM* | ? | i | 2µM* | ?
Cc1cc(C)c(NC(=O)CCCn2c(=O)oc3ccccc32)c(C)c1 | i | 5.7% | -0.2% | i | -2.2% | -18.0%
COc1cc(C(=O)Nc2ccc(-c3nc4cc(C)c(C)cc4o3)cc2)cc(OC)c1OC | i | nt | nt | i | nt | nt
CCc1ccc(N=C2NC(=O)CS2)cc1 | i | -0.7% | 20.5% | ? | 22.2% | -1.1%
CCCCCCC(=O)Nc1ccc2nc3c(=O)n(C)c(=O)n(C)c3nc2c1C | i | nt | nt | ? | nt | nt
COc1ccc(CC(=O)NNC(=O)COc2ccc(C)cc2)cc1S(=O)(=O)N1CCOCC1 | i | -0.6% | -10.0% | i | -8.7% | -91.5%
COc1cc(Cn2c(-c3nonc3N)nc3ccccc32)ccc1C | 4.61µM* | 3.98µM* | 3.66µM* | 5.17µM* | 1.84µM* | 7.08µM*
CCn1cc(C(=O)OCC(=O)c2cc(C)n(-c3ccc(OC(F)F)cc3)c2C)c(=O)c2ccc(C)nc21 | i | 13µM* | -8.5% | 23.1µM* | 11.9% | ?
COC(=O)/C(=C/c1ccccc1)NC(=O)c1ccco1 | i | 9.5% | 5.4% | i | 6.4% | -1.7%
COc1ccc(-c2csc(NC(=O)c3c(C)noc3C)n2)cc1F | i | 16.5% | 1.6% | i | -12.6% | -10.0%
Cc1ccc(NC(=O)c2cnn3c2NC(=C2CC2)C=C3C(F)F)cc1 | ? | nt | nt | i | nt | nt
CCCOc1cccc(C(=O)N(Cc2cc(OC)c(OC)c(OC)c2)C2CCS(=O)(=O)C2)c1 (stereo unspecified) | i | nt | nt | ? | nt | nt
